Cruzain inh Det = blocks cruzain activity in presence of Triton detergent | P25779 | purified cruzain, Z-FR-AMC fluorescence, 0.01% Triton | Potency, µM, for the others: max response, negative = inhibition, usual class: inhibitors | hit rate 0.43% among 200,000;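 also: plate controls were neutral wells for no effect and buffer without enzyme for full effect; nearly all actives have a fitted effect of over 40% in size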
Target sequence (P25779 123-467 limits assumed): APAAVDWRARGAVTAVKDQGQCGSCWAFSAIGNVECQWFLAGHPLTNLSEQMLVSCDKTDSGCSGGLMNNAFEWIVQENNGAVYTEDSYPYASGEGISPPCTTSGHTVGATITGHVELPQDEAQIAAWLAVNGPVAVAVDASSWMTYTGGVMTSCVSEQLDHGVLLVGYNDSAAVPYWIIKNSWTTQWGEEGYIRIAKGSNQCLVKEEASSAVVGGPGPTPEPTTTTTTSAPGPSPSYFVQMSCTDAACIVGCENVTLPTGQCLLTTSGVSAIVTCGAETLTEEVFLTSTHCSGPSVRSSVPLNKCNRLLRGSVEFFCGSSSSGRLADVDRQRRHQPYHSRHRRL
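Detergent-containing arm of a paired screen for aggregation-based inhibition: 0.01% Triton X-100 present. Cruzain at 1.5 nM cleaved 2 uM Z-FR-AMC at pH 5.5 with 5 mM DTT; AMC fluorescence gain over 60 s measured activity.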
Cruzain inh noDet = inhibitors of Trypanosoma cruzi cruzain without detergent. purified cruzain, Z-FR-AMC fluorescence, no detergent. AID 1476. P25779. hit rate 2.3% among 200,000. Potency, µM, inactives show max response, negative = inhibition, hits mostly inhibitors;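 also: plate controls were enzyme without inhibitor for no effect and buffer without enzyme for full effect; nearly all actives have a fitted effect of over 40% in size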
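Detergent-free condition (0.00005% Triton X-100) in acetate buffer pH 5.5 with DTT. 1.5 nM enzyme and compound were pre-mixed 15 min, then 2 uM Z-FR-AMC substrate added; reaction progress from fluorescence change between first and third reads (60 s).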
* = called active by the depositor; u = inconclusive. Sampled rows, rich in hits. Any-hit rate of the full collection: about 2.6%. Calls follow the shape of the dose curve; as a rule, active = well fitted curve in the direction sought with a large enough effect; inconclusive = small, poorly fitted or top-dose-only effect, or another doubt; inactive = no such curve, though single readings can be large; an effect the other way counts as inactive or inconclusive. Potency is read from the fitted curve at half-maximal effect.

SMILES	Cruzain inh Det	Cruzain inh noDet
CCc1ccc(NC(=O)CSc2nc3n[nH]c(C)c3c(=N)n2-c2ccccc2C)cc1	-1.5%	-24.7%
COc1ccc(OCCn2nnc3sc4c(c3c2=O)CCC(C(C)(C)C)C4)cc1 (stereo not drawn)	2.3%	14.4%
O=C(O)CCC/C=C\CC1C2CCC(O2)C1CNNC(=O)Nc1ccccc1 (stereo not drawn)	4.4%	4.0%
CC(/C=C1\SC(=S)N(CCCC(=O)Nc2ccc(C(=O)O)c(O)c2)C1=O)=C\c1ccccc1	28.2µM*	u
O=C(OCc1nc2scc(-c3ccccc3)c2c(=O)[nH]1)c1cccc([N+](=O)[O-])c1	-6.6%	25.1µM*
O=c1c(-c2cccs2)nc2cnc(Oc3cccc(Cl)c3)nc2n1C[C@H]1CCCO1	2.8%	7.5%
CC1=NN(c2nc(-c3ccccc3)cs2)C(=O)C1	-10.2%	-18.0%
Cc1cc(NC(=O)CSc2nc3ccccc3c(=O)n2C2CCCC2)no1	-1.7%	-0.2%
COC(=O)c1sc(-c2ccccc2)cc1NC(=O)c1ccc(OC)cc1	-7.7%	u
CC1CCCC(NC(=O)Cc2ccc(Br)cc2)C1C (stereo not drawn)	25.1µM*	u
COc1cccc(CN2CCc3nc(N4CCN(c5ncccn5)CC4)ncc3C2)c1	-2.0%	7.6%
CC(C)=C(C#N)c1nc2ccccc2s1	-6.9%	-4.7%
CC(=O)[O-].CC(=O)[O-].CC(=O)[O-].[Cr+3]	1.3%	1.5%
CSc1nc(N)c(C#N)c(-c2ccc(Cl)cc2)c1C#N	-4.3%	-14.0%
Cc1cc([N+](=O)[O-])ccc1-c1ccc(C2Nc3ccccc3C(=O)N2O)o1 (stereo not drawn)	-5.4%	20µM*
COc1ccc(NC(=O)Cn2cc(S(=O)(=O)c3ccccc3)c(=O)c3cc(C)ccc32)cc1Cl	-4.0%	25.1µM*
COc1ccc(N2CCN(C(=O)CSc3nc4ccccc4nc3Cc3ccc(Cl)cc3)CC2)cc1	-0.7%	u
CCOc1ccc(NC(=O)c2cc(S(=O)(=O)N3CCC(C)CC3)cn2C)cc1	1.3%	-5.7%
Cc1ccc(NC(=O)C(Cc2ccccc2)NS(=O)(=O)c2cccs2)cc1Cl (stereo not drawn)	-0.9%	12.6µM*
CC1=C(C(=O)OCc2ccc3c(c2)OCO3)C(c2ccccc2OCc2ccccc2)NC(=O)N1 (stereo not drawn)	-0.7%	15.8µM*
O=c1[nH]c2ccccc2nc1C(Cl)c1ccccc1 (stereo not drawn)	-1.5%	-14.7%
Cc1ccn2c(Nc3ccccc3)c(-c3c[nH]c4ccccc34)nc2c1	-16.8%	12.6µM*
COc1cc(/C=N\NC(=O)c2ccc(C)nc2)ccc1OC(=O)c1ccco1	-5.4%	-5.9%
Cc1ccccc1C(=O)NC(=S)Nc1sc2c(c1C#N)CCC(C)C2 (stereo not drawn)	1.9%	15.8µM*
COc1cc(NC(=O)Cn2c(=O)n(-c3ccccc3)c(=O)c3c4c(sc32)CCCC4)cc(OC)c1	-2.5%	-8.4%
SMILES	Cruzain inh Det	Cruzain inh noDet
O=C(Nc1cccc(Cl)c1)c1c(O)c2c(n(Cc3ccccc3)c1=O)CCCC2	-0.5%	15.8µM*
O=C(/C=C/c1ccc2c(c1)OCO2)Nc1nc(-c2ccc(F)cc2F)cs1	-4.7%	7.94µM*
CCn1c(=O)c2sccc2n2c(CCC(=O)NCc3ccc(Cl)cc3)nnc12	-3.2%	2.9%
CCOc1ccccc1C1CC(=O)NC(C)=C1C(=O)OC1CCCCCC1 (stereo not drawn)	-14.6%	-10.1%
COc1cccc(C(=O)Nc2cccc(OCc3cc(=O)n4c5c(sc4n3)CCCC5)c2)c1	-0.7%	0.6%
COc1cc2c(cc1NC(=O)/C=C/c1ccc([N+](=O)[O-])cc1)oc1ccccc12	-2.3%	5.01µM*
Cc1cccc(-c2nc3c(cnn3-c3ccccc3)c(=O)n2-c2ccc(Cl)cc2)c1	-9.5%	u
COc1cc(OC)c(NC(=O)c2nnn(Cc3ccc(C)cc3)c2N)cc1Cl	-3.3%	-18.7%
CCOc1ccc(CCNC(=O)C2CCN(c3nnc(-n4cccc4)s3)CC2)cc1	-1.2%	15.8µM*
CCN1CCc2nc(NC(=O)CC(c3ccccc3)c3ccccc3)sc2C1	0.1%	31.6µM*
COCCn1c(=O)c(-c2ccccc2)nc2cnc(N3CCN(C)CC3)nc21	-22.6%	u
O=c1cc(-c2ccccc2Cl)oc2cc(O)cc(O)c12	-9.9%	-5.4%
Cc1ccc(-c2nc3ccccc3o2)cc1NC(=S)NC(=O)/C=C/c1ccco1	-1.9%	u
COc1ccc(CNC(=O)Cn2c(=O)c3cccn3c3cccnc32)cc1	-5.2%	-15.6%
Cc1ccc(CNC(=O)c2sc3ccc(S(=O)(=O)N4CCCCC4)cc3c2N)cc1	-6.7%	u
CCN(N=O)C(N)=O	5.6%	-5.7%
COc1cc2c(cc1NC(=O)Nc1ccccc1)oc1ccccc12	6.6%	u
N#CC(=Cc1ccc(O)c(O)c1)C(N)=S	-11.1%	-22.5%
O=C(O)C[O][Sb][O]CC(=O)O	0.9%	-5.6%
